From PubChem BioAssay (EPA / NIEHS)
Where “and” joins values, the source holds several entries; their conditions need not be identical. Equal values may be shown once. Records with an inconclusive call do not appear. Calls of active or inactive are those of the source. How the source made its calls, unless noted: active means hit-call score of the fitted dose curve at least 0.9, where 1 is the maximum; inactive means score below 0.9.

test system: not listed separately; assay: CCTE_Mundy_HCI_hNP1_CellTiter: CCTE's Cell Titer-Glo 2 Assay in human neuroprogenitor cells for Viability, Mundy Lab (AID 2284241; active means hit-call score of the fitted dose curve at least 0.9, where 1 is the maximum;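 on AC50: a hit is a drop in ATP luminescence versus DMSO meaning reduced viability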); conditions: not given
Procedure, shortened: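 Human neural progenitor cells (hNP1, WA09-derived) were plated on poly-L-ornithine/laminin and grown 40 to 44 hours at 37 °C, 5% CO2 before chemical addition. Twenty-four hours later, ATP was measured by CellTiter-Glo luminescence; loss of signal versus DMSO indicates reduced viability.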

Row | Structure (SMILES) | outcome | AC50
1 | O=P(O)(O)CCC(F)(F)C(F)(F)C(F)(F)C(F)(F)C(F)(F)C(F)(F)F | inactive | 
2 | CC(C)c1c(C(=O)Nc2ccccc2)c(-c2ccccc2)c(-c2ccc(F)cc2)n1CC[C@@H](O)C[C@@H](O)CC(=O)O |  | 12.8 µM (active)
3 | O=P(O)(O)CCC(F)(F)C(F)(F)C(F)(F)C(F)(F)C(F)(F)C(F)(F)C(F)(F)C(F)(F)F | inactive | 
4 | C=CC(=O)OCCC(F)(F)C(F)(F)C(F)(F)C(F)(F)C(F)(F)C(F)(F)C(F)(F)C(F)(F)F | inactive | 
5 | OCC(F)(F)C(F)(F)C(F)(F)C(F)(F)C(F)(F)C(F)(F)C(F)(F)C(F)(F)C(F)(F)C(F)(F)C(F)(F)F | inactive | 
6 | CN(Cc1cnc2nc(N)nc(N)c2n1)c1ccc(C(=O)N[C@@H](CCC(=O)O)C(=O)O)cc1 | inactive | 
7 | O=C1NS(=O)(=O)c2ccccc21 | inactive | 
8 | O=C(CC(=O)C(F)(F)C(F)(F)C(F)(F)F)c1cccs1 | inactive | 

test system: not listed separately; assay: CCTE_Mundy_HCI_Cortical_Synap_Neur_Matur_NeuronCount: CCTE's Synaptogenesis and Neurite Maturation Assay in rat cortical cells for Neuron Count, Mundy Lab (AID 2284242; active means hit-call score of the fitted dose curve at least 0.9, where 1 is the maximum;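 on AC50: hits reduce neuron count versus DMSO baseline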); conditions: not given
Procedure, shortened: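 Neuron number was scored by automated high-content imaging of Hoechst- and MAP2-labelled rat primary cortical cells. Glial growth was arrested with AraC at DIV 5, compounds were applied from DIV 7, and cultures ended at DIV 12.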

Row | Structure (SMILES) | AC50 | outcome
9 | CC(C)c1c(C(=O)Nc2ccccc2)c(-c2ccccc2)c(-c2ccc(F)cc2)n1CC[C@@H](O)C[C@@H](O)CC(=O)O | 5.15 µM (active) | 
10 | O=C(CCCN1CCC(O)(c2ccc(Cl)cc2)CC1)c1ccc(F)cc1 | 21.9 µM (active) | 
11 | CN(Cc1cnc2nc(N)nc(N)c2n1)c1ccc(C(=O)N[C@@H](CCC(=O)O)C(=O)O)cc1 |  | inactive
12 | O=C1NS(=O)(=O)c2ccccc21 |  | inactive
13 | Nc1ccn([C@@H]2O[C@H](CO)[C@@H](O)C2O)c(=O)n1 (stereo partly specified) | 10.8 µM (active) | 

read-out: Basic fibroblast growth factor (bFGF), FGF2 (gene 2247); assay: BSK_MyoF_bFGF: BioMAP Diversity Plus: MyoF Assay for Basic fibroblast growth factor (bFGF) Biomarker Activity (AID 2284246); conditions: primary human lung fibroblasts
Procedure, shortened: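 ELISA-measured bFGF level serves as the read-out, taken 24 h after chemical dosing of human lung fibroblasts. Values represent signal gain over the DMSO negative control.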

Row | Structure (SMILES) | outcome | AC50
14 | O=P(O)(O)CCC(F)(F)C(F)(F)C(F)(F)C(F)(F)C(F)(F)C(F)(F)F | inactive | 
15 | O=S(=O)(O)C(F)(F)C(F)(F)C(F)(F)C(F)(F)C(F)(F)C(F)(F)C(F)(F)C(F)(F)C(F)(F)C(F)(F)F | inactive | 
16 | O=C(O)CCC(F)(F)C(F)(F)C(F)(F)C(F)(F)C(F)(F)F | inactive | 
17 | Clc1ccc(Nc2nnc(Cc3ccncc3)c3ccccc23)cc1 | inactive | 
18 | CC[N+](CC)(CC)Cc1ccccc1 | inactive | 
19 | CC(C)(C)c1ccc(O)c(O)c1 |  | 30.1 µM (active)
20 | O=P(O)(O)CCC(F)(F)C(F)(F)C(F)(F)C(F)(F)C(F)(F)C(F)(F)C(F)(F)C(F)(F)F | inactive | 
21 | C=CC(=O)OCCC(F)(F)C(F)(F)C(F)(F)C(F)(F)C(F)(F)C(F)(F)C(F)(F)C(F)(F)F | inactive | 
22 | CN(CCO)S(=O)(=O)C(F)(F)C(F)(F)C(F)(F)C(F)(F)C(F)(F)C(F)(F)C(F)(F)C(F)(F)F | inactive | 
23 | OCC(F)(F)C(F)(F)C(F)(F)C(F)(F)C(F)(F)C(F)(F)C(F)(F)C(F)(F)C(F)(F)C(F)(F)C(F)(F)F | inactive | 
24 | CN(Cc1cnc2nc(N)nc(N)c2n1)c1ccc(C(=O)N[C@@H](CCC(=O)O)C(=O)O)cc1 | inactive | 
25 | Oc1cc2ccccc2cc1O | inactive | 
26 | O=C(CC(=O)C(F)(F)C(F)(F)C(F)(F)F)c1cccs1 | inactive | 
27 | CC1=NN(c2ccccc2)C(=O)C1 | inactive | 
28 | CCCCC(CC)C(=O)OCCOCCOCCOCCOC(=O)C(CC)CCCC (stereo unspecified) | inactive | 
29 | O=C(O)CCC(F)(F)C(F)(F)C(F)(F)C(F)(F)C(F)(F)C(F)(F)F | inactive | 
30 | O=C(O)C(F)(F)OC(F)(F)C(F)(F)OC(F)(F)C(F)(F)OC(F)(F)C(F)(F)C(F)(F)C(F)(F)F |  | 16.8 µM (active) and 14 µM (active)
31 | Cc1ccc(C(=O)c2ccccc2)cc1 | inactive | 
